High-throughput results deposited in PubChem by National Center for Advancing Translational Sciences (NCATS).
B2AR arrestin ag = agonists recruiting beta-arrestin to human beta2-adrenergic receptor. Potency, µM (series often up to 46.1 µM), usual class: activators. 44,000 tested, under 10 active. P07550. AID 1347077. HTLA Tango cells, beta-arrestin recruitment, luciferase luminescence, 18 h
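Receptor–beta-arrestin recruitment read by tTA-responsive luciferase: compound titrations (up to 46 µM) incubated 18 h with Tango cells, then luminescent substrate 15 min at room temperature. Concentration-response fits classified by r2, efficacy and activity.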
TSG101-PTAP inh = TSG101-PTAP interaction inhibition, HIV-1 budding; Q99816; Fluorescence polarization, FITC-PTAP peptide/Tsg101, 20 min; Potency, µM (highest dose often 115 µM), usual class: inhibitors; 44,000 tested, under 10 active; AID 1347069
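qHTS FP binding, 20 min r.t.: 10 uM Tsg101 domain + 50 nM FITC-PTAP peptide, pH 7.5 HEPES buffer with TCEP and EDTA.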
HTT-AS promoter = HTT-AS promoter activation. HEK293 HTT-AS promoter firefly luciferase reporter, 24 h; response scale: percent change from vehicle, -100% = no light. Potency, µM (titrated, usually from 57.5 µM), most hits filed as activators. 48,000 compounds, 0.24% hits; also: nearly all actives have a fitted effect of over 55% in size
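Quantitative HTS used concentration series of up to 57.5 uM final on HEK293 luciferase reporter cells, 24 h at 37 degrees C. Readout was Dual-Glo firefly luminescence.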
HTT promoter inh = HTT promoter inhibition. HEK293 HTT promoter firefly luciferase reporter, 24 h. 48,000 compounds, 0.93% hits. Potency, µM (series often up to 57.5 µM), hits mostly inhibitors; also: nearly all actives have a fitted effect of over 50% in size
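Quantitative HTS used concentration series of up to 57.5 uM final on HEK293 luciferase reporter cells, 24 h at 37 degrees C. Readout was Dual-Glo firefly luminescence.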
NTMT1 inhibitor = NTMT1 methyltransferase inhibition; AID 1645870; 59,000 compounds, 2.5% hits; Potency, µM (titrated, usually from 114 µM), actives largely listed as inhibitors; NTMT1 MTase-Glo SAH luminescence, purified enzyme; also: nearly all actives have a fitted effect of over 65% in size
Target sequence (Q9BV86 whole entry, looked up): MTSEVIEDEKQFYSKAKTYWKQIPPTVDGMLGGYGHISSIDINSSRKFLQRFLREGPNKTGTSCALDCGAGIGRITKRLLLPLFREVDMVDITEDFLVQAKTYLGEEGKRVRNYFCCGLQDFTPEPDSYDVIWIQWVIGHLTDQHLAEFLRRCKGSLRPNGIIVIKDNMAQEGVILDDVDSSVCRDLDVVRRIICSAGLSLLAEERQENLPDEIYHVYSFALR
GALK inh = inhibitors of human galactokinase (GALK); recombinant GALK, Kinase-Glo ATP luminescence, 1 h; Potency, µM (top dose mostly 57.5 µM), usual class: inhibitors; 44,000 tested, under 10 active; AID 1347072
Target sequence (P51570 whole entry, looked up): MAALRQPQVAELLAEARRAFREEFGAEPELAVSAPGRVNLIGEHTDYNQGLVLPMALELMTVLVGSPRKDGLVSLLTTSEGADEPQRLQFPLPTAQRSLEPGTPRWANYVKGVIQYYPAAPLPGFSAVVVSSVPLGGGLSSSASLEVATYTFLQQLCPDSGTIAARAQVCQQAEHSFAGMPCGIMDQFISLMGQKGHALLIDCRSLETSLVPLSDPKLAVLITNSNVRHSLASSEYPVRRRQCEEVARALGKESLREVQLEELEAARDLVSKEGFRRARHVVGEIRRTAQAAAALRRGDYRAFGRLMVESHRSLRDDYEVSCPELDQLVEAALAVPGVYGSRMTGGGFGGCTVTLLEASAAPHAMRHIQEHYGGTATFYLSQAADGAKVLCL
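Luminescent ATP-depletion readout (Kinase-Glo Plus) after 1 h room-temperature incubation of human GALK (5 nM) with galactose 100 µM and ATP 35 µM, pH 8.0 HEPES/Mg2+ buffer; compounds tested in qHTS format.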
Numbers stand for hits; – = inactive; ? = inconclusive; · = no result shown; ! = repeats disagree. Only a selection was taken, and hits are over-represented in it overall. Calls follow the shape of the dose curve; as a rule, active = well fitted curve in the direction sought with a large enough effect; inconclusive = small, poorly fitted or top-dose-only effect, or another doubt; inactive = no such curve, though single readings can be large; an effect the other way counts as inactive or inconclusive.

SMILES | B2AR arrestin ag | TSG101-PTAP inh | HTT-AS promoter | HTT promoter inh | NTMT1 inhibitor | GALK inh
CS(=O)(=O)c1ccc(-c2cnc(NCc3ccco3)n3cnnc23)cc1 | · | · | · | · | – | ·
CCCCn1cnc2cc(C(=O)N3CCCCC3)ccc21 | · | · | · | · | – | ·
N#C/C(=C\c1ccc(-c2ccccc2C(=O)O)o1)c1nc2ccccc2[nH]1 | – | – | – | – | – | –
CCOc1ccc(-c2cn3c(n2)sc2cc(C(=O)NCCCN4CCCCC4)ccc23)cc1 | – | – | – | ? | 50µM | –
CCOC(=O)c1csc(-n2nc(-c3ccc(F)c(F)c3)c(Cc3ccc(S(N)(=O)=O)cc3)c2N)n1 | · | · | · | · | – | ·
CC(C)c1ccc(CNC(=O)c2ccc(N3CCCC3)c(NC(=O)NCc3ccccc3)c2)cc1 | – | – | – | 25µM | – | –
COc1ccc(CCNC(=O)C(=O)NCC(c2cccnc2)N2CCN(c3ccccc3)CC2)cc1 (stereo not given) | – | – | – | 12.6µM | – | –
Oc1ccc(C(O)CNCCCCCCNCC(O)c2ccc(O)c(O)c2)cc1O (stereo not given) | · | · | – | – | 35µM | ·
O=C1NC(=O)/C(=C/c2ccc3nccnc3c2)S1 | · | · | · | · | – | ·
FC(F)(F)c1ccccc1-c1nc(NCc2ccc(-c3ccncc3)cc2)c2ccccc2n1 | · | · | · | · | – | ·
C=C1c2cccc(O)c2C(O)=C2C(=O)[C@]3(O)C(O)=C(C(N)=O)C(=O)[C@@H](N(C)C)[C@@H]3[C@@H](O)[C@H]12 | · | · | – | – | 25µM | ·
CC(=O)Nc1ccc(Cl)cc1C(=O)c1ccc[nH]1 | · | · | · | · | – | ·
COc1cc([C@@H]2c3cc4c(cc3[C@@H](O[C@@H]3O[C@@H]5CO[C@@H](c6cccs6)O[C@H]5[C@H](O)[C@H]3O)[C@H]3COC(=O)[C@H]23)OCO4)cc(OC)c1O | · | · | · | · | – | ·
Cc1nc2sccn2c(=O)c1S(=O)(=O)Nc1ccc(N2CCOCC2)c(Cl)c1 | – | – | – | ? | – | –
Fc1ccc(CN2CCc3nc(N4CCN(c5ccccc5F)CC4)ncc3C2)c(F)c1 | – | – | – | – | – | –
O=C(O)c1ccccc1-c1ccc(/C=c2\sc3nc4cc(Br)cnc4n3c2=O)o1 | · | · | · | · | 35µM | ·
CCc1ccccc1N1C(=O)N(Cc2cccc(Cl)c2)c2ccccc2S1(=O)=O | – | – | – | ? | 89µM | –
CC[C@@H]1C(=O)N(C)c2cnc(Nc3ccc(C(=O)NC4CCN(C)CC4)cc3OC)nc2N1C1CCCC1 | · | · | – | – | 25µM! | ·
COc1ccc(C(=O)Nc2noc3ccccc23)cc1 | – | – | ? | – | 11µM | –
FC(F)(F)c1ccccc1-c1nc(NCc2ccc(-c3cccnc3)cc2)c2[nH]cnc2n1 | · | · | · | · | – | ·
CC(=O)N1CCC(Nc2cc(C(=O)NC[C@H](O)CN3CCc4ccccc4C3)ncn2)CC1 | · | · | · | · | – | ·
COc1cc2ncnc(Nc3cccc(Br)c3)c2cc1OC | · | · | – | – | 16µM | ·
COc1cc(O)c2c(c1)/C=C/C[C@H](O)[C@H](O)C(=O)/C=C\C[C@H](C)OC2=O | · | · | · | · | 25.1µM | ·
COc1cc(C(=O)NC2CCN(C)CC2)c(F)cc1Nc1ncc2c(n1)N(C1CCCC1)CC(F)(F)C(=O)N2C | · | · | · | · | 28µM | ·
CCOc1ccc(-c2oc3ccccc3c(=O)c2O)cc1OCC | ? | – | ? | – | – | –
SMILES | B2AR arrestin ag | TSG101-PTAP inh | HTT-AS promoter | HTT promoter inh | NTMT1 inhibitor | GALK inh
CC(=O)c1cccc(NC(=O)c2cccn2-c2nnc(N3CCCCC3)s2)c1 | – | – | – | – | ? | –
Cc1cc(N2CCC(C)CC2)nc2ccc(NC(=O)CCC(=O)N3CCN(c4cccc(C(F)(F)F)c4)CC3)cc12 | – | – | – | ? | – | –
CCCc1nnc(NC(=O)c2cc(=O)c3ccccc3o2)s1 | – | – | 4µM | – | – | –
Cc1c(C)n(Cc2ccc(-c3ccccc3C(=O)O)cc2)c2ccc(C(=O)N[C@@H](C)c3ccc([N+](=O)[O-])cc3)cc12 | · | · | – | – | 32µM! | ·
CC(C)(C)c1ccc(CN2CCN(C(c3ccccc3)c3ccc(Cl)cc3)CC2)cc1 (stereo not given) | · | · | · | · | – | ·
N[C@H](Cc1ccccc1)C(=O)Nc1ccc(Cl)cc1C(=O)c1ccc[nH]1 | · | · | · | · | 28µM | ·
O=C(Nc1ccccc1Br)N[C@@H]1CCN(c2ccc(C(F)(F)F)cn2)C1 | · | · | – | – | – | ·
O=C(NC1CCCc2c1cnn2-c1ccc(F)cc1F)c1ccccc1 (stereo not given) | · | · | · | · | 79µM! | ·
CN1C(=O)C(C)(C)c2cc(S(=O)(=O)NCc3ccc(C(=O)Nc4ccc(Cl)cc4)cc3)ccc21 | – | – | – | 18µM | – | ?
Cn1cc(/C=C/C(=O)c2cccc(F)c2)cc1/C=C/C(=O)NO | · | · | · | · | – | ·
N#Cc1ccc(-c2c(-c3ncn[nH]3)sc(N3CCOCC3)c2C#N)c(F)c1 | · | · | · | · | – | ·
Cc1cccc(N2CCN(C(=O)C3CCN(S(=O)(=O)c4c(C)noc4C)CC3)CC2)c1C | – | – | – | 14µM | ? | –
COc1cc(C(=O)N2CCC(N3CCN(C)CC3)CC2)ccc1Nc1ncc2c(n1)N(C)c1ccccc1C(=O)N2C | · | · | – | – | – | ·
COc1cc(OC2CCN(C)CC2)ccc1Nc1ncc2c(n1)n(C1CCCC1)c(=O)n2C | · | · | – | – | – | ·
CC1(C)Oc2ncnc(N)c2N=C1c1ccc(C2CCC(CC(=O)O)CC2)cc1 (stereo not given) | · | · | · | · | – | ·
Cc1ccc(-c2nc3scc(CCNS(=O)(=O)c4ccc(Oc5ccccc5)cc4)n3n2)cc1 | – | – | – | 20µM | – | –
CCC(C)CCCCC(=O)N[C@@H](CCN)C(=O)NC(C(=O)N[C@H](CCN)C(=O)N[C@@H]1CCNC(=O)C([C@@H](C)O)NC(=O)[C@@H](CCN)NC(=O)[C@@H](CCN)NC(=O)[C@@H](CC(C)C)NC(=O)[C@H](Cc2ccccc2)NC(=O)[C@H](CCN)NC1=O)[C@@H](C)O (stereo not given in full) | · | · | – | – | ? | ·
O=C(C1CCC(CNS(=O)(=O)c2cccs2)CC1)N1CCN(c2ccc(Cl)cc2)CC1 (stereo not given) | ? | – | – | 4µM | – | –
Cc1noc(C)c1-c1ccc2ncnc(NCC3CCN(C)CC3)c2c1 | · | · | · | · | – | ·
Cc1ccc(-c2cc(C(=O)Nc3ccncc3)c3ccccc3n2)cc1C | · | · | · | · | – | ·
Cc1nc(-c2ccc(C)c(S(=O)(=O)N3CCC(C(=O)Nc4ccc(Cl)cc4)CC3)c2)no1 | – | – | – | ? | – | –
C/C=C(/COC(=O)/C(C)=C/C)C(=O)OC(CC)c1ccc(OC)c(OC)c1 (stereo not given) | · | · | · | · | – | ·
Cc1nc2nc(-c3ccc(Cl)cc3Cl)nn2c(C)c1CCC(=O)Nc1ccc(F)cc1 | – | – | – | 7.9µM | – | –
